Source: PubChem BioAssay (NCATS)
Inconclusive results are not listed. The source made the active and inactive calls. Unless noted, calls come from the whole dose curve; as a rule, active = well fitted curve in the direction sought with a large enough effect; inconclusive = small, poorly fitted or top-dose-only effect, or another doubt; inactive = no such curve, though single readings can be large; an effect the other way counts as inactive or inconclusive.

What was measured:
[1] = Stat Signaling Pathway (AID 446; active = well fitted curve in either direction with a large enough effect, not every such curve was filed as active;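 note: ME-180 cervical cancer cells given 40 pM IL-6 alongside compound; SIE-controlled beta-lactamase reporter measured as 460/530 nm FRET emission ratio; % is set by controls: 0 for no effect and ±100 for the full control effect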); details: ME-180 SIE beta-lactamase reporter, IL-6 stimulated, 5 h; at 38 µM (top of the series)
In short: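 ME-180 SIE-bla cells; overnight plating; cpd + IL-6 40 pM, 5 h, 37 C; LiveBLAzer 2.5 h RT; 460/530 nm emission ratio. Normalized to 300 pM IL-6 and 125 nM JAK inhibitor controls.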

[2] = target: Glucocorticoid receptor (Homo sapiens) (UniProt P04150); assay: GR-GFP Redistribution (AID 450;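 active = compounds whose dose series gives a full or clear partial fitted curve of increased nuclear translocation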; note: potency is the fitted concentration of half-maximal effect); details: U2OS GR-GFP nuclear translocation, laser cytometry, 2 h
Chain of Glucocorticoid receptor (Homo sapiens) (P04150 whole entry, looked up, the tested form may be a part): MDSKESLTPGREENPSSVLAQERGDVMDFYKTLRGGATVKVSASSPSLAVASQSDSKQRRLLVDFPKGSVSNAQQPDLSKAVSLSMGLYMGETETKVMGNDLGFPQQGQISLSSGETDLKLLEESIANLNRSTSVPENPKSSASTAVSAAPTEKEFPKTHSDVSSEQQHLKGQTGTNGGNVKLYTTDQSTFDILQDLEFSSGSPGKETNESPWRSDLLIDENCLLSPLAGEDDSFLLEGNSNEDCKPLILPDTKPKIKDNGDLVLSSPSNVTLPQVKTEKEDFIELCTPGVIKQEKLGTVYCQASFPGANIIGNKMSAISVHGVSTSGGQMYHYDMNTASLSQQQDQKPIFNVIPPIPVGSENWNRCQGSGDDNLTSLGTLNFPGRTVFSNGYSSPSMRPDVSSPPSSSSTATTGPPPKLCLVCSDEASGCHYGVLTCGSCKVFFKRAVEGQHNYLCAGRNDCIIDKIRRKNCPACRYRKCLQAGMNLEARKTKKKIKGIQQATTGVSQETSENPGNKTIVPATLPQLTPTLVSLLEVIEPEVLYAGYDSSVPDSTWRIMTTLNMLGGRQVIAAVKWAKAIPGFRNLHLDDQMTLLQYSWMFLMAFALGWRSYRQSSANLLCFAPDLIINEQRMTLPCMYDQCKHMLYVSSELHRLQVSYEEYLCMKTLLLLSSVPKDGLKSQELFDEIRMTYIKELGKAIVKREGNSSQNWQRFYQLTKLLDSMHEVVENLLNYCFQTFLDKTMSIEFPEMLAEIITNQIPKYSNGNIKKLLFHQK

[3] = target: Glucocorticoid receptor (Homo sapiens) (UniProt P04150); assay: GR-EFC Redistribution (AID 451; calls by dose curve; note: potency is the fitted concentration of half-maximal effect); details: CHO-K1 GR-EFC translocation, beta-gal luminescence, 2 h
In short: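 Translocation of GR-ED fusion to nuclear EA restores b-gal, read by luminescence after 1 h room-temperature detection. Engineered CHO-K1 biosensor cells, 1,000/well, exposed 2 h at 37 C to titrations up to 46 uM final.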

[4] = target: Mitogen-activated protein kinase 10 (Mus musculus) (UniProt Q61831); assay: JNK3 AlphaScreen Assay (AID 530; active = well fitted curve in either direction with a large enough effect, not every such curve was filed as active;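 note: kinase came from lysate of stimulated human HepG2 cells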; note: potency is the fitted concentration of half-maximal effect); details: JNK3 lysate, c-Jun phosphorylation; series mostly up to 57.1 µM
In short: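 Room-temperature AlphaScreen kinase assay; pre-activated HepG2 lysate as JNK3 source, biotin-GST-cJun(1-79) substrate, 10 uM ATP, compound 15 min preincubation.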

[5] = target: 3',5'-cyclic-AMP phosphodiesterase 4B (Homo sapiens) (UniProt Q07343); assay: qHTS Assay for Inhibitors of PDE-IV (AID 607; active = well fitted activation curve with a large enough effect in the main read-out, with a control signal flat, not every such curve was filed as active; note: % of control where 0% means no effect); details: HEK293 ACTOne CNG channel cells, membrane potential fluorescence; series mostly up to 22.9 µM
Chain of 3',5'-cyclic-AMP phosphodiesterase 4B (Homo sapiens) (Q07343 whole entry, looked up): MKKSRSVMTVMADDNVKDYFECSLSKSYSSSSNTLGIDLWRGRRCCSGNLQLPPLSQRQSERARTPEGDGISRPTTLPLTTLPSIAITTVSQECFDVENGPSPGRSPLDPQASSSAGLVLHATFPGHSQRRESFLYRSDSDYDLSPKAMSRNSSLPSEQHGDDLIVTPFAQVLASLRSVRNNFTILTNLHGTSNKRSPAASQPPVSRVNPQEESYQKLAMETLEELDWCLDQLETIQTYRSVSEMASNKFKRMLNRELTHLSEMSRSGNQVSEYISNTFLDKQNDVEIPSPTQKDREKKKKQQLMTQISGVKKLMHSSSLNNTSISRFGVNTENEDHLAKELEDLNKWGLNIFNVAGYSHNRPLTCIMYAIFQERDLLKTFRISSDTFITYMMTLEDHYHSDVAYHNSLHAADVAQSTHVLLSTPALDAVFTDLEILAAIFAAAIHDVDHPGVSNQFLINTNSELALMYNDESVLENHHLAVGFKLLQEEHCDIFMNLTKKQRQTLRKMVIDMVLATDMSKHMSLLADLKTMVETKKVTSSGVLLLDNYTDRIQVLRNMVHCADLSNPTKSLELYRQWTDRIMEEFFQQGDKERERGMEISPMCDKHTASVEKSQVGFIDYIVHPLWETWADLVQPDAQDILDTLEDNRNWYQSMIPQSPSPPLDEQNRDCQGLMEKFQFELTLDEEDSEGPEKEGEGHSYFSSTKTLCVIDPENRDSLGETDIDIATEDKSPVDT
In short: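 ACTOne HEK293 cells carry a modified cAMP-gated CNG channel and express endogenous PDE4; plated 1000 cells/well, compounds up to 22.9 uM final. Membrane-potential dye fluorescence (ex 535/em 590) was read; parental cells received 10 uM forskolin + 100 uM RO 20-1724.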

[6] = Cell Viability - N2a (AID 540); details: N2a mouse neuroblastoma cell viability; activity change, negative = cytotoxicity: at 92.2 µM (top of the series); note: nearly all actives have a fitted effect of over 45% in size; note: potency is the fitted concentration of half-maximal effect;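 for activity change, negative = cytotoxicity: plate controls were DMSO alone for no effect and tamoxifen control for full effect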
In short: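 Mouse neuroblastoma N2a cells (1500/well) were preincubated 5 hr at 37 °C, then exposed to compounds for 40 hr at 37 °C in complete medium. Viability was read as intracellular ATP by CellTiter-Glo luminescence; AC50 from Hill fits.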

[7] = Cell Viability - NIH 3T3 (AID 541); details: NIH 3T3 cell viability, qHTS; activity change, negative = cytotoxicity: at 92.2 µM (top of the series); note: nearly all actives have a fitted effect of over 25% in size; note: potency is the fitted concentration of half-maximal effect;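 for activity change, negative = cytotoxicity: plate controls were DMSO alone for no effect and tamoxifen positive control for full effect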
In short: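 NIH 3T3 mouse embryo fibroblasts (1000 cells/well) were plated in complete medium and treated with compound for 40 hr at 37 °C. Viability was read as intracellular ATP by CellTiter-Glo luminescence; AC50 values came from Hill-equation fits of concentration-response data.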

[8] = Cell Viability - H-4-II-E (AID 543); details: H-4-II-E rat hepatoma viability; series mostly up to 92.2 µM; note: nearly all actives have a fitted effect of over 35% in size; note: potency is the fitted concentration of half-maximal effect
In short: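 Rat hepatoma H-4-II-E cells (1500/well) were plated, incubated 5 hr at 37 °C, then exposed to compounds for 40 hr at 37 °C. Cellular ATP was read by CellTiter-Glo luminescence; AC50 came from Hill-equation fits of concentration-response data.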

[9] = Cell Viability - Renal Proximal Tubule (AID 545); details: renal proximal tubule cells viability, primary cells of rat origin; activity change, negative = cytotoxicity: at 91.7 µM (top of the series); note: nearly all actives have a fitted effect of over 40% in size
In short: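 Primary rat renal proximal tubule cells (1000/well) were treated with compounds for 40 hr at 37 °C in complete medium. Intracellular ATP was measured by CellTiter-Glo luminescence, and AC50 values came from Hill-equation fits of concentration-response data.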

[10] = Cell Viability - Mesenchymal (AID 546); details: mesenchymal cells viability, qHTS; activity change, negative = cytotoxicity: at 91.7 µM (top of the series);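 note: cells exposed to compound for 40 hours before reading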
In short: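 AC50 values reflect the drop in intracellular ATP in a human kidney mesenchymal line derived from normal glomeruli. Treatment lasts 40 hr at 37 °C in complete medium, and the signal comes from CellTiter-Glo luminescence.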

[11] = Cellular Toxicity (caspase-3) HUV-EC-C (AID 656); details: HUV-EC-C cells, caspase-3 activation (apoptosis), vehicle = 0, 100 µM tamoxifen = 100%; series mostly up to 92.2 µM
In short: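 HUV-EC-C endothelial cells, 1000/well, were pre-incubated 5 hr at 37°C, then exposed to compounds for 16 hr at 37°C. Caspase-Glo 3/7 luminescence was read after 20 min at room temperature. AC50 came from Hill fits, normalized to DMSO and 100 uM tamoxifen.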

[12] = Cellular Toxicity (caspase-3) SHSY5Y (AID 657); details: SH-SY5Y caspase-3 activation, DMSO zero, 10 µM staurosporine = 100%; series mostly up to 91.7 µM
In short: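 SH-SY5Y human neuroblastoma cells (1500/well) were treated with compounds for 16 h at 37 °C, then Caspase-Glo 3/7 luminescence was read after 1 h at room temperature. Data normalized to DMSO and 10 uM staurosporine; AC50 from Hill fits.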

[13] = Cellular Toxicity (caspase-3) BJ (AID 658); details: BJ fibroblasts, luminescence, normalized: DMSO 0%, staurosporine 100%; series mostly up to 91.7 µM
In short: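 Readout: Caspase-Glo 3/7 luminescence increase in BJ cells after 16 hr treatment at 37 °C. Staurosporine and tamoxifen served as positive controls; AC50 values came from Hill modelling of data normalized to DMSO and 10 uM staurosporine.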

[14] = Cellular Toxicity (caspase-3) MRC-5 (AID 659); details: MRC-5 cells, luminescence, normalized: DMSO 0%, 10 µM staurosporine 100%; series mostly up to 91.7 µM
In short: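 Concentration-dependent caspase 3/7 activation is measured in human normal lung fibroblasts (MRC-5) following 16-hour treatment. AC50 values come from standard Hill-equation modeling of luminescence normalized to DMSO and 10 uM staurosporine.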

[15] = Cellular Toxicity (caspase-3) Mesangial (AID 660); details: mesangial cells; Potency: caspase-3 activation; series mostly up to 91.7 µM;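 note: cells exposed to compound for 16 h before the caspase read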
In short: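 Human renal glomerular mesangial cells (1000/well) were treated with compounds for 16 h at 37 °C in complete medium, then caspase 3/7 activity was read by Caspase-Glo luminescence. Data were normalized to DMSO and 100 uM tamoxifen; AC50 from Hill fits.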

[16] = Cellular Toxicity (caspase-3) H-4-II-E (AID 663); details: H-4-II-E rat hepatoma, scaled: DMSO 0%, 100 µM tamoxifen 100%; at 92.2 µM (top of the series);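 note: cells exposed to compound for 16 hr before readout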
In short: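 Apoptosis induction is scored as increased luminescence from caspase 3/7 substrate cleavage in rat hepatoma H-4-II-E cells exposed to compound for 16 hr. Activity is scaled between DMSO and 100 uM tamoxifen.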

[17] = Cellular Toxicity (caspase-3) Hek293 (AID 664); details: HEK293 caspase-3 activation, DMSO = 0%, 100 µM tamoxifen = 100%; at 92.2 µM (top of the series);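 note: cells exposed to compound for 16 h at 37 °C before readout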
In short: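 HEK293 cells were exposed to compounds in complete medium for 16 hr at 37 °C, then caspase-3/7 activity was read by Caspase-Glo 3/7 luminescence after 20 min at room temperature. Data normalized to DMSO and 100 uM tamoxifen; AC50 from Hill fits.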

[18] = Cellular Toxicity (caspase-3) N2a (AID 665); details: N2a cells, luminescence; Potency: caspase-3 activation; series mostly up to 92.2 µM;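 note: compound exposure lasted 16 h at 37 °C before readout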
In short: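 Mouse N2a neuroblastoma cells (1500/well) were treated with compounds for 16 h at 37 °C, then caspase-3/7 activity was read by Caspase-Glo luminescence after 1 h at room temperature. Data were normalized to DMSO and 10 uM staurosporine; AC50 from Hill fits.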

[19] = Cellular Toxicity (caspase-3) NIH 3T3 (AID 666); details: NIH 3T3 caspase-3 activation, apoptosis/toxicity; series mostly up to 92.2 µM;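 note: caspase signal read after 16 h compound exposure; 0% = DMSO basal and 100% = 100 µM tamoxifen stimulation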
In short: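 Mouse NIH 3T3 fibroblasts (1000 cells/well) were treated with compound for 16 hr at 37°C in complete medium; caspase-3/7 activity was read by Caspase-Glo luminescence. Normalized to DMSO and 100 uM tamoxifen; AC50 from Hill fits.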

[20] = Cell Viability - HUV-EC-C (AID 542); details: HUV-EC-C endothelial cell viability, qHTS; series mostly up to 92.2 µM; note: % is set by controls: 0 for no effect and ±100 for the full control effect; nearly all actives have a fitted effect of over 35% in size
In short: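 HUV-EC-C normal human vascular endothelial cells, 1000 cells/well, pre-incubated 5 hr at 37 °C, then exposed to compounds for 40 hr at 37 °C in complete medium. Viability measured as intracellular ATP by CellTiter-Glo luminescence; AC50 from Hill fits.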

NCCCS(=O)(=O)O
inactive: activity, negative = inhibition [1] -2.17% | Potency [2] > 46 µM | Potency [3] > 46 µM | Potency [4] | outcome [5]

O=C1NC(O)=NC1(c1ccccc1)c1ccccc1
inactive: activity, negative = inhibition [1] -6.76% | Potency [2] > 46 µM | Potency [3] > 46 µM | outcome [5]

O=C1C(SCCO)=C(SCCO)C(=O)c2ccccc21
inactive: Potency [2] > 46 µM | Potency [3] > 46 µM | Potency [4] | outcome [5]
active: activity, negative = inhibition [1] 134%

N.N.O=C(O)C1(C(=O)O)CCC1.[Pt]
inactive: Potency [4] | outcome [5]

COc1cc(CNC(=O)CCCC/C=C/C(C)C)ccc1O
active: Potency [7] 5.01 µM
inactive: Potency [4] | Potency [6] | Potency [8] | activity change, negative = cytotoxicity [9] -16.6% | Potency [10] | outcome [11] | outcome [12] | outcome [13] | outcome [14] | Potency [15] | caspase-3 activation [16] 1.09% | caspase-3 activation [17] 0.218% | Potency [18] | Potency [19]

C[C@@H](CN1CCC(Cc2ccccc2)CC1)[C@@H](O)c1ccc(O)cc1
inactive: Potency [2] > 46 µM | Potency [3] > 46 µM | Potency [4]

N#C/C(=C\c1ccc(O)c(O)c1)C(=O)c1ccc(O)c(O)c1
inactive: Potency [2] > 46 µM | Potency [3] > 46 µM

O=C(O)c1cc(=O)c2ccccc2[nH]1
inactive: Potency [2] > 46 µM | Potency [3] > 46 µM | Potency [4]

CN(C)CCC(c1ccc(Cl)cc1)c1ccccn1 (centres undefined)
inactive: Potency [4] | Potency [6] | Potency [7] | Potency [20] | Potency [8] | activity change, negative = cytotoxicity [9] -6.06% | Potency [10] | outcome [11] | outcome [12] | outcome [13] | outcome [14] | Potency [15] | caspase-3 activation [16] 1.63% | caspase-3 activation [17] 1.34% | Potency [18] | Potency [19]

C[C@@H](NC(=O)/C(C#N)=C/c1ccc(O)c(O)c1)c1ccccc1
inactive: Potency [2] > 46 µM | Potency [3] > 46 µM
active: Potency [4] 12.6 µM

N=C(N)SCCc1ccc(CCSC(=N)N)cc1
inactive: Potency [2] > 46 µM | Potency [3] > 46 µM | Potency [4]

Oc1ccccc1O
inactive: Potency [2] > 46 µM | Potency [3] > 46 µM | Potency [4] | Potency [20] | activity change, negative = cytotoxicity [9] -24.1% | Potency [10] | outcome [5] | outcome [11] | outcome [13] | outcome [14] | Potency [15] | caspase-3 activation [17] 7.91% | Potency [18]
active: Potency [7] 1.26 µM

CN(C)c1ccc(N=NS(=O)(=O)O)cc1
inactive: Potency [4] | Potency [20] | activity change, negative = cytotoxicity [9] 12.3% | Potency [10] | outcome [11] | outcome [12] | outcome [13] | outcome [14] | Potency [15] | caspase-3 activation [16] 11.8% | caspase-3 activation [17] -1.18% | Potency [18] | Potency [19]
active: Potency [6] 31.6 µM | Potency [8] 0.126 µM

O=C(O)[C@@H]1C[C@@H](C(=O)O)N1
inactive: Potency [2] > 46 µM | Potency [3] > 46 µM | Potency [4]

O=S(=O)(c1cccc2c(I)cccc12)N1CCCNCC1
inactive: Potency [2] > 46 µM | Potency [3] > 46 µM | Potency [4] | outcome [5]

Nc1ccc([N+](=O)[O-])cc1O
active: Potency [7] 20 µM
inactive: Potency [4] | Potency [20] | Potency [8] | activity change, negative = cytotoxicity [9] -10.2% | Potency [10] | outcome [11] | outcome [12] | outcome [13] | outcome [14] | Potency [15] | caspase-3 activation [16] 2.85% | caspase-3 activation [17] -2.49% | Potency [18] | Potency [19]

COC1=C(OC)C(=O)c2ccccc2C1=O
inactive: Potency [2] > 46 µM | Potency [3] > 46 µM

NCCO
inactive: Potency [6] | Potency [7] | Potency [20] | Potency [8] | activity change, negative = cytotoxicity [9] -3.73% | Potency [10] | outcome [11] | outcome [12] | outcome [13] | outcome [14] | Potency [15] | caspase-3 activation [16] -0.037% | caspase-3 activation [17] -4.95% | Potency [18] | Potency [19]
